Compound activity deposited in PubChem by National Center for Advancing Translational Sciences (NCATS).
Only some compounds are listed: those with a hit (about 8% of all), similar ones and a draw of the others.
Lassa entry = qHTS for Inhibitors of binding or entry into cells for Lassa Virus; Lassa virus pseudotyped entry inhibition, cell-based qHTS; Potency, µM (doses to about 49.2 µM), most hits filed as inhibitors; 18,000 tested, 4.1% active
Marburg entry = qHTS for Inhibitors of binding or entry into cells for Marburg Virus. Marburg virus pseudotype entry/binding inhibition, cell-based. Potency, µM (top dose mostly 49.2 µM), usual class: inhibitors. 18,000 tested, 6.5% active. AID 720532, 2013
Hits are given with their value; i = inactive; ? = inconclusive; nt = no result shown; ! = not confirmed by another sample; [ ] = remark or other dose. The call rests on the fitted dose curve; tested in HEK293 cells.

SMILES	Lassa entry	Marburg entry
COc1ccc(C2/C=C\CC(OCc3ccccc3)CC(=O)N2Cc2cccc(F)c2)cc1 (configuration not stated)	?	i
Cc1cccc(CNc2nc(-c3ccccc3CN(C)C)nc3ccccc23)c1	?	11µM
CCN(CC)CCOc1ccc(-c2nc3cc(Cl)ccc3s2)cc1	?	13µM
C=CCN1c2ccccc2[C@]23CCC(=O)N(CC(=O)OC)C2=NC(C(=O)OC)=C(C(=O)OC)[C@H]13	i[8.59 µM]	i[8.59 µM]
C=CC[C@H]1C(=O)N2[C@@H](C[C@@H](C)[C@@H]2c2ccccc2)[C@@H](CC=C)C(=O)N2[C@H]1C[C@@H](C)[C@@H]2c1ccccc1	i[8.59 µM]	?
C=C[C@@]1(C)CCC=C2C(=O)CCC[C@H]21	i[8.59 µM]	?
Cc1cc(C)cc([C@H]2C[C@]34CN(Cc5ccccc5)[S+](=O)([O-])[C@@H]3C[C@@H]2O4)c1	i	i
CC[N+](CC)(CC)CCOc1ccc(/C=C\c2ccccc2)cc1	20µM	?
CCCCCC(=O)N1C[C@H](n2cc(C3CC3)nn2)[C@@H](O)C[C@H]1c1ccc(Cl)cc1	?	i
CCCCCCN1C[C@H](n2cc(C3CC3)nn2)[C@@H](O)C[C@H]1c1ccc(C)cc1	i	i
CC(O)c1cccc(-c2ccc(CN3C[C@]4(CO)OC(CO)C[C@H]4[S+]3(=O)[O-])cc2)c1 (some centres not stated)	i	i
COC(=O)c1cc2c(s1)-c1ccccc1OC2	i	i
FC(F)(F)c1cccc(-c2nn3ncccc3c2-c2ccnc(Nc3ccc4c(c3)OCCO4)n2)c1	nt	3.97µM
CCN(CC)CCNC(=O)c1cnn(-c2nccc(-c3cc4ccccc4o3)n2)c1C	?	13µM
CN1CCC(=C2c3ccccc3CCc3cccnc32)CC1	i	i
Cn1cc(C=C2C(=O)Nc3cccnc32)c2ccccc21	i	i
O=C1C[C@@H](c2ccccc2)[C@H](c2ccc(Br)cc2)O1	i[8.59 µM]	i[8.59 µM]
COc1ccc2c(c1)c(C1=C(c3c[nH]c4ccccc34)C(=O)NC1=O)cn2CCCN(C)C	?	7.1µM
O=c1[nH]c2ccccc2n1C1CCN(CCCC(c2ccc(F)cc2)c2ccc(F)cc2)CC1	25.1µM!	14.1µM
COC(=O)CN1CN(c2ccccc2)C2(CCN(Cc3ccc4ccccc4c3)CC2)C1=O	i	?
Cn1cc(C2=C(c3cn(CCCSC(=N)N)c4ccccc34)C(=O)NC2=O)c2ccccc21	18µM	16µM
Cc1ccc(S(=O)(=O)NC(=O)N[C@@H](C)Cc2ccccc2)cc1	i	i
CCOC(=O)C1OC1C(=O)N[C@@H](CC(C)C)C(=O)NCCC(C)C (some centres not stated)	i	5µM
C=CC[C@@H]1C=C[C@H](ON=C2c3cc(OC)ccc3O[C@H](c3cccc(OC)c3)[C@@H]2O)[C@H](CO)O1	i[8.59 µM]	i[8.59 µM]
CC1=CC[C@@H](COc2ccccc2)O[C@@]2(C1)C(=O)N(Cc1ccccc1C(F)(F)F)c1ccccc12	i[8.59 µM]	i[8.59 µM]
SMILES	Lassa entry	Marburg entry
C[C@H]1CN(c2ccccc2)C(=O)[C@H]1CC(=O)Nc1ccccc1	i	i
CC(O)C(C)OC(=O)[C@@H]1C[C@@H]2c3cccc4c3c(cn4C(C)C)C[C@H]2N(C)C1 (some centres not stated)	?	i
C=C1C(=O)OC2CC1C(OC(C)=O)CC(C)=CCCC(C)=CCC[C@@]2(C)O (some centres not stated)	11µM	16µM
Cc1cccc2c(Nc3ccc4c(c3)OCO4)nc(CN3CCC(N4CCCCC4)CC3)nc12	22.4µM	10µM
CC(CCN1CCCc2nc(C)c(C)cc21)=NO[C@@H](C)CN1CCCCc2nc(C)c(C)cc21	i[8.59 µM]	i[8.59 µM]
C[C@@H]1C=CCC(=O)N[C@@H](c2cccc(Br)c2)[C@H](C)C=CCC(=O)N[C@@H]1c1cccc(Br)c1	i[8.59 µM]	?
COC(=O)[C@@H]1CC23C(=NC(c4ccc([N+](=O)[O-])cc4)=C(C(F)(F)F)[C@@H]2N(C)c2ccccc23)N1C(C)=O (some centres not stated)	i[8.59 µM]	i[8.59 µM]
COc1ccc(OC)c(CN2CCCC(c3nc(C)ncc3-c3ccc(F)cc3)C2)c1 (configuration not stated)	i	?
CC1(C)O[C@@H](C(O)(c2cc(C(F)(F)F)cc(C(F)(F)F)c2)c2cc(C(F)(F)F)cc(C(F)(F)F)c2)[C@H](C(O)(c2cc(C(F)(F)F)cc(C(F)(F)F)c2)c2cc(C(F)(F)F)cc(C(F)(F)F)c2)O1	i[8.59 µM]	i[8.59 µM]
O=C(c1ccccc1)[C@@H]1O[C@@H]1c1ccccc1	i[8.59 µM]	i[8.59 µM]
C=C1CCC2C(C)(CO)C(O)CCC2(C)C1C/C=C1\C(=O)OCC1O (configuration not stated)	?	11µM
CCCCCC(=O)O[C@@]1(C(C)=O)CCC2C3CCC4=CC(=O)CC[C@@]4(C)C3CC[C@]21C (some centres not stated)	22µM	10µM
COc1cccc([C@H]2NC(=O)CC=C[C@H](C)[C@@H](c3cccc(OC)c3)NC(=O)CC=C[C@H]2C)c1	i[8.59 µM]	?
